Shown are actives, neighbours in structure and some others; about 19% of the full set was active somewhere.
TDP1 cell noCPT: qHTS for Inhibitors of human tyrosyl-DNA phosphodiesterase 1 (TDP1): qHTS in cells in absence of CPT | DT40 Tdp1-/- hTDP1 cells, no CPT, ATP luminescence, 48 h | Potency, µM (titrated, usually from 46.2 µM), actives largely listed as inhibitors | 15% of 420,000 active | AID 686978, 2013; further: nearly all actives have a fitted effect of over 55% in size
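Stably hTDP1-transfected Tdp1-null chicken DT40 cells were treated with library compounds minus camptothecin and grown for at least 48 hr at 37 °C, after which cellular ATP was quantified by luminescence.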
S-ASM inh: human S-ASM enzyme inhibition; P17405; placental ASM, HMU-PC fluorogenic substrate, 60 min; Potency, µM (titrated, usually from 57.5 µM), usual class: inhibitors; 0.006% of 340,000 active; AID 504937
Target sequence (P17405 47-631 limits assumed): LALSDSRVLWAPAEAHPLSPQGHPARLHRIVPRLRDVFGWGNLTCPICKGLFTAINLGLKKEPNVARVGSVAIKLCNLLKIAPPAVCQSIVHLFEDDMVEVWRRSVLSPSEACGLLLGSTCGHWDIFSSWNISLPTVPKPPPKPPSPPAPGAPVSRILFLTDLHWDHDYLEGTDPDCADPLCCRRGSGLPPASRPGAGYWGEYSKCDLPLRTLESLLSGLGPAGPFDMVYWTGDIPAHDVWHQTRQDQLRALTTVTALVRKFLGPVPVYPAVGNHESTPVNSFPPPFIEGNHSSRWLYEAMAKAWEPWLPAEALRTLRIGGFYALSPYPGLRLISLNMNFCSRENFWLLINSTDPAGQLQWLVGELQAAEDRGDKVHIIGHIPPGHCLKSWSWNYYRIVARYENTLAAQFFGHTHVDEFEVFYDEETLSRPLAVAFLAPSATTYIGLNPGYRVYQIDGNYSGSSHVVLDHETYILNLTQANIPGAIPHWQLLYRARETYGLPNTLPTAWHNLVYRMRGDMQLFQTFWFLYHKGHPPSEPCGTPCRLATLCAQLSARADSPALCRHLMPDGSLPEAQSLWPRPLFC
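Human placenta-derived ASM preincubated with compound 10 min at room temperature, then reacted with 9 uM (final) fluorogenic HMU-PC substrate for 60 min at 37 C. Stop solution raises pH to 10; fluorescence read at Ex 386/Em 447 nm.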
HepG2 tox: counter-screen for TGF-b inhibitors: cytotoxicity in HepG2 cells | HepG2 CAGA-GFP viability, ATP luminescence, 18 h | Potency, µM (titrated, usually from 46.1 µM), usual class: cytotoxic | 0.76% of 410,000 active | AID 588856
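CellTiter-Glo luminescence gave cytotoxicity after 18 hours at 37 degrees C. The cells were HepG2 CAGA-GFP in 1% FBS DMEM, stimulated with 500 pg/mL TGF-beta after compound addition. %Activity was normalised to no-cell wells (complete cell-killing) and DMSO (no toxicity), and curves were fitted and classified.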
TDP1 cell CPT: DT40-hTDP1 cell growth loss with CPT | chicken DT40 Tdp1-/-;hTDP1 cells + 20 nM CPT, ATP luminescence, 48 h | AID 686979 | Potency, µM (highest dose often 46.2 µM), actives largely listed as inhibitors | 12% of 420,000 active; further: nearly all actives have a fitted effect of over 55% in size
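Chicken DT40 Tdp1-/- cells complemented with human TDP1, 400 cells/well, exposed to compounds plus 20 nM camptothecin for at least 48 h at 37 C; viability read as ATP content by CellTiter-Glo luminescence.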
IL1B secr inh: inflammasome signaling inhibition, IL-1 beta readout | THP-1 LPS/ATP IL-1B secretion, AlphaLISA, 16 h; stronger effect = lower value | activity change, % at 57.5 µM | 4.7% of 360,000 active | AID 743279; in the data active means activity change below about -50%; inconclusive means mostly about -30% to -49%
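Secreted IL-1B measured by AlphaLISA bead assay after 16 h compound exposure of THP-1 cells; compounds (final up to 57.5 uM) added 1 h before LPS (250 ng/mL) and ATP (1.25 mM) stimulation; lower signal means less secretion.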
TGFb inhibitor: blocks TGF-b signaling; HepG2 CAGA-GFP TGF-b/SMAD3 reporter, GFP fluorescence, 18 h; TGF-beta stimulated, 500 pg/mL final; 1.2% of 410,000 active; AID 588855; Potency, µM (highest dose often 46.1 µM), most hits filed as inhibitors; further: nearly all actives have a fitted effect of over 65% in size
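Using HEPG2 CAGA-GFP reporter cells at 1000 cells/well, we pinned test compounds, stimulated with recombinant TGF-beta (500 pg/mL final) and measured total well GFP after 18 h.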
Of the large screens only hits and unclear results are named; the others gave an inactive call. Unless noted, the call rests on the fitted dose curve; in most records, active means well fitted curve in the direction sought with a large enough effect; inconclusive means small, poorly fitted or top-dose-only effect, or another doubt; inactive means no such curve, though single readings can be large; an effect the other way counts as inactive or inconclusive.

CC(C)CC(=NNC(=O)c1ccncc1)c1cc(Cl)ccc1O	TDP1 cell noCPT 2.6µM, HepG2 tox 7.1µM, TDP1 cell CPT 3.7µM
FC(F)(F)c1ccnc(NCc2ccc(Cl)cc2)n1	IL1B secr inh -55.3, TGFb inhibitor inconclusive
CC1(C(=O)NCc2ccccc2)CCC(=O)N1C1CC1 (configuration not stated)	none (no result: S-ASM inh)
CCCC(=O)NC(c1ccc(C(C)C)cc1)c1ccc2cccnc2c1O (configuration not stated)	TDP1 cell noCPT 2.3µM, TDP1 cell CPT 5.2µM
CC(/C=C1\SC(=O)N(CC(=O)Nc2cccc(O)c2)C1=O)=C\c1ccccc1	TDP1 cell noCPT inconclusive, IL1B secr inh -56.6, TGFb inhibitor inconclusive
O=C(NCC(c1cccs1)N1CCOCC1)c1cn(-c2ccccc2)nc1-c1ccccc1 (configuration not stated)	TDP1 cell noCPT 18µM, TDP1 cell CPT inconclusive
CC(=O)Cn1cnc2c(sc3nc(C)cc(C)c32)c1=O	TDP1 cell noCPT inconclusive, IL1B secr inh -64
CCCCn1cc(S(=O)(=O)c2ccc(C)c(C)c2)c(=O)c2cc(F)c(N3CCN(C)CC3)cc21	TDP1 cell noCPT inconclusive (no result: S-ASM inh, IL1B secr inh)
Cc1cccc(C)c1NC(=O)C1c2ccccc2OCC(=O)N1CCc1c[nH]c2ccccc12 (configuration not stated)	none (no result: S-ASM inh, HepG2 tox, TGFb inhibitor)
COc1ccc(-n2c(=O)c3c4c(sc3n(CC(=O)N3CCCCC3C)c2=O)CCC4)c(OC)c1 (configuration not stated)	TDP1 cell noCPT inconclusive, TDP1 cell CPT inconclusive (no result: S-ASM inh, IL1B secr inh)
O=C(Cc1ccc(Cl)cc1)NC1CC(=O)N(c2ccc3c(c2)OCCO3)C1 (configuration not stated)	none (no result: S-ASM inh, IL1B secr inh)
Cc1ccccc1-c1ccc(CN2C(C(C)C)C(=O)N(Cc3cn(CCC4OCCO4)nn3)CCS2(=O)=O)cc1 (configuration not stated)	TDP1 cell noCPT 18µM, TDP1 cell CPT inconclusive, IL1B secr inh -57, TGFb inhibitor inconclusive (no result: S-ASM inh)
N#C/C(=C\c1cccc2ccccc12)c1nn(-c2ccccc2)c(N)c1C#N	TDP1 cell noCPT inconclusive, TDP1 cell CPT inconclusive
Cc1cc(C)c(NC(=O)CNC(=O)CSc2nnc(N)s2)c(C)c1	none
COc1ccc(-c2cc(C(=O)N3CCN(c4ccccc4O)CC3)c3ccccc3n2)cc1	TDP1 cell noCPT inconclusive, TDP1 cell CPT inconclusive, IL1B secr inh inconclusive
O=C(NCc1ccccc1)C1C(=O)Nc2ccccc2C(=O)N1c1ccc2c(c1)OCCO2 (configuration not stated)	none (no result: S-ASM inh, HepG2 tox, TGFb inhibitor)
CCN(CC)S(=O)(=O)c1ccc(N)cc1	none
O=C(NCCc1cn2ccccc2n1)c1cc(COc2ccc3ncccc3c2)on1	TDP1 cell noCPT 5.8µM, TDP1 cell CPT 4.1µM
CC(/C=C1\SC(=O)N(CC(=O)Nc2ccc(O)cc2)C1=O)=C\c1ccccc1	IL1B secr inh -76.4, TGFb inhibitor inconclusive
COCc1nnc(NC(=O)c2ccc(S(=O)(=O)N(C)Cc3ccccc3)cc2)o1	TDP1 cell noCPT inconclusive, TDP1 cell CPT inconclusive
O=C(COC(=O)Cc1ccccc1[N+](=O)[O-])Nc1nnc(-c2ccccc2)o1	none
CCOc1ccc(NC(=O)COC(=O)CNC(=O)c2ccc(-c3ccccc3)cc2)cc1	TDP1 cell noCPT inconclusive
O=[N+]([O-])c1c(O)c(Cl)cc(Cl)c1Cl (tested in a mixture with another compound)	none
CCCOC(=O)/C(=C\C=C\c1ccco1)NC(=O)c1ccccc1	TDP1 cell noCPT 21µM, TDP1 cell CPT 13µM
Cc1cc(C)c2nc(NNC(=O)c3ccc(S(=O)(=O)N4CCCC(C)C4)cc3)sc2c1 (configuration not stated)	TDP1 cell noCPT 4.11µM, TDP1 cell CPT 2.91µM, TGFb inhibitor inconclusive
Cc1ccc(NC(=O)Cn2cc([N+](=O)[O-])nc2C)cc1C	none
COc1ccc(-c2cc(C(=O)N3CCN(c4ccccc4)CC3)c3ccccc3n2)cc1	TDP1 cell noCPT 4.6µM, TDP1 cell CPT 3.3µM
COc1ccc(C(=O)Nc2ccccc2C(=O)Nc2ccccc2C(=O)O)cc1	TDP1 cell noCPT 23µM, TDP1 cell CPT 18µM
CN(C)CCCNc1nc2cc(-c3cncnc3)sc2c(=O)n1C	none (no result: S-ASM inh)

Source: PubChem (National Center for Advancing Translational Sciences (NCATS))
